Shown are actives, neighbours in structure and some others; about 10% of the full set was active somewhere.
HPGD inh – qHTS Assay for Inhibitors of HPGD (15-Hydroxyprostaglandin Dehydrogenase); Potency, µM, for the others: top-dose activity change, negative = inhibition, usual class: inhibitors; 15-hydroxyprostaglandin dehydrogenase [NAD(+)] (Homo sapiens), P15428; AID 894, 2007; 150,000 tested, 4.3% active; purified HPGD, NADH fluorescence kinetic, PGE2 substrate; further: potency means the concentration at half of the fitted maximal effect
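NADH formation kinetics: reaction with 30 uM PGE2 and 1 mM NAD+ (final), 20 nM enzyme, Tris-HCl pH 8 with Tween 20, after 15 min compound preincubation at room temperature. Fluorescence change, last versus first of five reads.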
LMNA splice mod – qHTS Assay for Modulators of Lamin A Splicing; HeLa LMNA splicing GFP/RFP minigene ratio, 48 h; Potency, µM (series often up to 46.1 µM), for the others: at the highest dose ratio change, negative = inhibition, actives largely listed as inhibitors; 200,000 tested, 0.01% active; AID 1487, 2009; active means well fitted inhibition curve with a large enough effect in the signal ratio, with a control signal flat, not every such curve was filed as active; inconclusive means small, poorly fitted or top-dose-only effect, or effect the other way, or a change in a side signal; the % refers to the signal ratio; further: potency means the concentration at half of the fitted maximal effect
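S3 HeLa stable clones carrying a lamin A-EGFP splicing minigene plus DsRed2 were seeded at 600 cells/well in Opti-MEM with 2% FBS, pin-dosed and incubated 48 h at 37°C. Acumen cytometry (488 nm) gave the GFP/RFP total-intensity ratio.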
ALOX12 inhib – qHTS Assay for Inhibitors of 12-hLO (12-human lipoxygenase); Potency, µM (doses to about 57.1 µM), for the others: at the highest dose activity change, negative = inhibition, actives largely listed as inhibitors; purified 12-hLO, xylenol orange hydroperoxide absorbance; 150,000 tested, 0.12% active; active means well fitted inhibition curve with a large enough effect; inconclusive means small, poorly fitted or top-dose-only effect; further: potency means the concentration at half of the fitted maximal effect; nearly all actives have a fitted effect of over 55% in size
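Purified human 12hLO (150 nM), preincubated 15 min with compound, then 40 uM arachidonic acid for 30 min, room temperature, Hepes pH 7.0 with 0.01% Triton X-100. Hydroperoxide detected by ferrous iron/xylenol orange; 573/405 nm absorbance ratio gives reaction progress.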
PNC assembly inh – High Content Assay for Compounds that inhibit the Assembly of the Perinucleolar Compartment; AID 2417, 2010; 140,000 tested, 3.1% active; PC3M PTB-GFP, PNC prevalence imaging, 16 h; active compounds read low; activity change (PNC), negative = inhibition, % at 10 µM;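 active means readout at or below -70, meaning at least 70% loss of cells showing the perinucleolar compartment, a nuclear body marking cancer cells; inconclusive means readout between -30 and a set limit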;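 further: plate controls were DMSO wells for no effect and camptothecin positive control wells for full effect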
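Compounds are pinned in duplicate onto adhered PC3M cells stably expressing GFP-tagged PTB and incubated 16 h at 37 C. Cells are then fixed, nuclei stained with Hoechst, and PNC-positive cells counted.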
ALDH1A1 inh – qHTS Assay for Inhibitors of Aldehyde Dehydrogenase 1 (ALDH1A1) | Aldehyde dehydrogenase 1A1 (Homo sapiens), P00352 | Purified ALDH1A1, NADH fluorescence, propionaldehyde substrate | Potency, µM (titrated, usually from 75.3 µM), for the others: at the highest dose activity, negative = inhibition, usual class: inhibitors | 220,000 tested, 7.3% active | AID 1030, 2008;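 further: potency means the concentration at half of the fitted maximal effect; plate controls were no enzyme wells and a reference inhibitor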
Target sequence (P00352 whole entry, looked up): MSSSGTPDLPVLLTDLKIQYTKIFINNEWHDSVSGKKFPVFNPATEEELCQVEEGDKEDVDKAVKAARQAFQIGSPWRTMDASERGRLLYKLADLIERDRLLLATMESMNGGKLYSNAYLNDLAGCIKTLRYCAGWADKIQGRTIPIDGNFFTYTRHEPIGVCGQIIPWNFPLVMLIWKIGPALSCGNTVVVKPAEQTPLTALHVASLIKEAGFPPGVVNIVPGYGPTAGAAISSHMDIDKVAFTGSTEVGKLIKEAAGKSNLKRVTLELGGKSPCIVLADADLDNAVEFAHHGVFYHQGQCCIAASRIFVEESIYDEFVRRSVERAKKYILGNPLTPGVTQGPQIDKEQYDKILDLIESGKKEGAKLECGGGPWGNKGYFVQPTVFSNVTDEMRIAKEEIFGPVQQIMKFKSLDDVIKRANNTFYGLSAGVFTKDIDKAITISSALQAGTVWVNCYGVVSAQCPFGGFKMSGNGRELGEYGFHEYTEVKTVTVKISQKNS
Starred values were filed as active, the others as inactive; ? = inconclusive; nt = no result shown; ! = repeats disagree; [ ] = another dose, or the depositor's remark. Unless noted, the call rests on the fitted dose curve; in most records, active means well fitted inhibition curve with a large enough effect (not every such curve was filed as active); inconclusive means small, poorly fitted or top-dose-only effect, or another doubt; inactive means no such curve, though single readings can be large or run the other way. Unless noted, on the % scale 0 is the no-effect control and ±100 the full control effect.

SMILES	HPGD inh	LMNA splice mod	ALOX12 inhib	PNC assembly inh	ALDH1A1 inh
CCOc1c(Cl)cc(CNCCc2c[nH]c3ccccc23)cc1OC	nt	?	nt	nt	3.5µM*
O=C(c1ccc(CS(=O)(=O)c2ccc(Br)cc2)o1)N1CCC2(CC1)OCCO2	-5%	3%	-6%	?	-3%
CCN1C(=O)/C(=C/c2ccc(N(CC)CC)cc2OC)C(=O)NC1=S	nt	?	nt	nt	10µM*
O=[N+]([O-])c1cc(F)c(N2CCCCCC2)cc1N1CCNCC1	nt	-17%[46 µM]	nt	nt	7.1µM*
ClC(Cl)=C(Cl)Cl	-5%	nt	1%	nt	14%
COc1ccc2c(c1)[nH]c1c(C)nccc12	?	-6%	-1%	nt	5.6µM*
Cc1c(C=O)c2ccccc2n1Cc1ccccc1F	nt	19%[46 µM]	nt	nt	?
c1ccc(N=NNc2ccccc2)cc1	-4%	nt	-20%	nt	-78%
C[C@@]12CCC3C(CCC4=CC(=O)CC[C@]43C)C1CCC2O (stereo partly specified)	-2%	?	-8%	nt	-4%
CCCCC/C=C\C/C=C\C/C=C\C/C=C\CCCC(=O)O	16µM*!	?	0%	nt	7.9µM*!
CCN1CCN(c2ccc(N)c(C)c2)CC1	nt	-12%[46 µM]	nt	nt	2%
CCN1C(=O)C(=C2C=C(C)N(Cc3ccco3)C(C)=C2)C(=O)N(CC)C1=S	nt	-8%[46 µM]	nt	nt	?
COc1cc(-c2ccc(=O)[nH]n2)ccc1OC(F)F	20µM*!	?	1%[0.00818 µM]	nt	-8%
O=[N+]([O-])c1ccc(N2CCNCC2)cc1N1CCCCCC1	nt	nt	nt	nt	4.5µM*
FC(Cl)(Cl)Cl	-4%	nt	0%	nt	8%
O=c1c2ccccc2nc(-c2ccco2)n1-c1ccccn1	-2%	12%	-1%	8	-6%
COc1cc(CNC(=O)CCCC/C=C/C(C)C)ccc1O	-24%	?	1%[0.00818 µM]	nt	2µM*!
COc1ccc(CNCC(=O)N2CCC3(CC2)OCCO3)cc1	-5%	2%	-6%	-13	?
CN1CCC(O)(c2ccccc2)C(C(=O)c2ccccc2)C1 (stereo unspecified)	-4%	9%	-4%	27	0.14µM*
O=C1Nc2ccccc2Sc2ccccc21	nt	-13%[9.22 µM]	nt	nt	-4%
C(=NCCN1CCOCC1)=NC1CCCCC1	-4%	nt	-5%[11.4 µM]	nt	7%[13.5 µM]
CC(O)CCl (stereo unspecified)	1%	nt	-1%	nt	22%
NC(=Nc1ccccc1)Nc1ccccc1	-9%	?	-2%	nt	-1%
COc1ccc(NC(=O)N2CCC3(CC2)CCN(C(=O)Oc2ccccc2)CC3)cc1	-13%	nt	-3%	nt	10µM*
COC(=O)C1=Nc2ccccc2/C1=C\c1c(O)n(-c2ccc(Br)cc2)c(=O)[nH]c1=O	18µM*	?	?	-124*	4%
SMILES	HPGD inh	LMNA splice mod	ALOX12 inhib	PNC assembly inh	ALDH1A1 inh
CCC(C)C1N=C(c2ccccc2)c2cc(Cl)ccc2N(CC(=O)NCc2ccco2)C1=O (stereo unspecified)	-3%	-9%	-4%	4	0%
CC1CN(c2ccc([N+](=O)[O-])cc2Cl)CCN1 (stereo unspecified)	nt	?	nt	nt	16µM*
C[C@@](Br)(C(=O)O)[C@H](Br)C(=O)O	-3%	nt	3%[11.4 µM]	nt	-2%[13.5 µM]
Oc1c(Cl)c(Cl)c(Cl)c(Cl)c1Cl	nt	?	-9%	nt	18µM*!
O=C1CN=C(c2cccs2)c2c(sc3c2CCCC3)N1	?	?	-6%	-27	?
C=CCN1C(=O)/C(=C/c2cccs2)C(=O)NC1=S	3.2µM*	?	-13%	?	8.9µM*
C[C@H](c1ccccc1)N1CCN([C@@H](C)c2ccccc2)CC1	-3%	nt	1%[11.4 µM]	nt	-3%[13.5 µM]
O=C(O)c1cc(O)c(O)c(O)c1	7.1µM*!	?	5%	nt	2µM*
CCOP(=O)(OCC)C(NC(=O)c1ccccc1)C(Cl)(Cl)Cl (stereo unspecified)	-10%	-7%	-3%	27	-4%
CCOP(=O)(OCC)C(NC(=O)c1ccccc1Cl)=C(Cl)Cl	-12%	-5%	-6%	18	4%
CC(=O)[C@@H]1CC[C@@H]2[C@@H]3CCC4=CC(=O)CC[C@@]4(C)[C@H]3CC[C@]21C	0%	?	-4%[25.6 µM]	nt	-6%[20.9 µM]
C=C(C)Cn1c(-c2cccs2)n[nH]c1=S	nt	13%[46 µM]	nt	nt	?
COc1ccc(S(=O)(=O)NC(CC(=O)N2CCc3ccccc32)c2ccco2)cc1 (stereo unspecified)	5%	-2%	-1%	-82*	?
Cc1ccc(NC(=S)NCC2CCCO2)cc1 (stereo unspecified)	25µM*	13%	-1%	-30	-13%
Cc1cc2c(s1)NC(=O)CN=C2c1cccs1	25µM*	15%	-28%	-21	?
CCCCC[CH2][Hg][S]C1=C2N=CNC2NC(N)=N1 (stereo unspecified)	0.71µM*	nt	nt	nt	0.32µM*
C1=CC2C3C=CC(C3)C2C1 (stereo unspecified)	-10%	nt	-11%	nt	22µM*
O=C1/C(=C\c2ccccc2)C[C@@]2(O)[C@H]3Cc4ccc(O)c5c4[C@@]2(CCN3CC2CC2)[C@@H]1O5	-14%	nt	2%	nt	-3%
CCC12CN3CCN(CC(C3)C1O)C2 (stereo unspecified)	4%	5%	4%	-16	11%
CC(C)C#N	-14%	nt	0%	nt	16%

Source: PubChem BioAssay (National Center for Advancing Translational Sciences (NCATS))
